Data: the supplement of paper PMC6555819

Key:
Test in all cases: PBM binding z-score (relative to random genomic background probes); higher = stronger binding; sequences stand for … in GC…GCGATTGACAGCGTAGAATGAAGG
[1] = system: FXR:RXRa (NR concentration 270 nM, RXRa partner concentration 90 nM)
In short: (§1)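 Ligand-free nuclear receptor dimers were applied to custom Agilent 4×180K protein-binding microarrays whose double-stranded probes carried direct-repeat seeds, single-nucleotide variants, half-site ablations and random human genomic background sequences in 34-nt variable regions. Incubation lasted 1 h. Binding z-scores were computed against the random background probes from regression-normalized fluorescence.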

[2] = system: LXRa:RXRa (NR concentration 270 nM, RXRa partner concentration 90 nM)
In short: as §1

[3] = system: LXRa homodimer (NR concentration 270 nM)
In short: as §1

[4] = system: LXRb:RXRa (NR concentration 270 nM, RXRa partner concentration 90 nM)
In short: as §1

[5] = system: LXRb homodimer (NR concentration 270 nM)
In short: as §1

[6] = system: PPARa:RXRa (NR concentration 270 nM, RXRa partner concentration 90 nM)
In short: as §1

[7] = system: PPARg:RXRa (NR concentration 180 nM, RXRa partner concentration 90 nM)
In short: as §1

[8] = system: PPARg:RXRa 270nM:90nM, anti-RXR (NR concentration 270 nM, RXRa partner concentration 90 nM)
In short: as §1

[9] = system: PPARg:RXRa 30nM:10nM, anti-RXR (NR concentration 30 nM, RXRa partner concentration 10 nM)
In short: as §1

[10] = system: PPARg:RXRa 90nM:30nM, anti-RXR (NR concentration 90 nM, RXRa partner concentration 30 nM)
In short: as §1

[11] = system: PPARg:RXRa DBDmut IVT, anti-RXR (DBD mutation: RXRa K156A/R161A, NR concentration 270 nM, RXRa partner concentration 90 nM)
In short: as §1

[12] = system: PPARg:RXRa IVT, anti-PPARg (NR concentration 270 nM, RXRa partner concentration 90 nM)
In short: as §1

[13] = system: PPARg DBDmut:RXRa IVT, anti-PPARg (DBD mutation: PPARg1 K132A/R137A, NR concentration 270 nM, RXRa partner concentration 90 nM)
In short: as §1

[14] = system: PPARg DBDmut IVT, anti-PPARg (DBD mutation: PPARg1 K132A/R137A, NR concentration 270 nM)
In short: as §1

[15] = system: PPARg homodimer (NR concentration 180 nM)
In short: as §1

[16] = system: PXR:RXRa (NR concentration 270 nM, RXRa partner concentration 90 nM)
In short: as §1

[17] = system: PXR homodimer (NR concentration 270 nM)
In short: as §1

[18] = system: RARa:RXR (NR concentration 270 nM, RXRa partner concentration 90 nM)
In short: as §1

[19] = system: RARa homodimer (NR concentration 270 nM)
In short: as §1

[20] = system: RARb:RXRa (NR concentration 270 nM, RXRa partner concentration 90 nM)
In short: as §1

Sequence	PBM binding z-score [1]	PBM binding z-score [2]	PBM binding z-score [3]	PBM binding z-score [4]	PBM binding z-score [5]	PBM binding z-score [6]	PBM binding z-score [7]	PBM binding z-score [8]	PBM binding z-score [9]	PBM binding z-score [10]	PBM binding z-score [11]	PBM binding z-score [12]	PBM binding z-score [13]	PBM binding z-score [14]	PBM binding z-score [15]	PBM binding z-score [16]	PBM binding z-score [17]	PBM binding z-score [18]	PBM binding z-score [19]	PBM binding z-score [20]
CAGCCTTGGTCAGGGCCAGTATAGGAGGAACGTT	-0.896	-0.936	-0.824	-0.976	-1.46	-0.531	-0.0449	-0.51	-0.686	-0.517	-0.703	-0.873	-1.09	-1.73	-1.21	-0.903	-0.901	-0.84	-0.916	0.481
TGAATGTGGTTAAAGATCAGGGAACGTGGCGTCG	-0.133	-0.264	0.0303	-0.186	0.696	0.692	1.33	2.69	1.45	2.47	-0.308	0.475	0.142	1.06	0.818	-0.282	-0.00828	-0.185	0.484	-0.112
TCGAGTAGGTTACCAATGGGGCATACAGCTTTCT	0.164	1.55	-0.441	1.04	-0.663	1.18	0.984	1.68	1.27	1.28	3.13	3.01	-0.185	-0.3	-0.0294	0.327	-0.38	0.453	-0.62	0.89
AGCATGAGGTTATTAAGATCAGGGAATTGCGGTC	1.6	1.5	0.191	1.14	-0.175	2.03	0.647	1.13	0.242	0.454	0.439	0.818	0.518	-0.586	0.577	1.29	0.786	1.44	0.368	1.45
TCTAGTTGGTCAAAGGTCACACAATCGAAATGCG	5.53	5.9	3.73	5.66	2.13	6.6	11.8	9.87	11.7	11.4	3.58	6.28	1.49	2.13	4.36	5.97	2.1	7.76	3.91	5.16
ATATGTAGGTTAGTTGGGGTCATTCAGACTAGGC	5	6.61	5.82	5.76	1.94	5.47	5.44	5.32	2.72	4.54	6.81	5.83	2.02	2.15	3.78	6.79	7.04	5.99	2.35	3.21
CCCGACAGGTGAAAGGTAACTCAGTCTGGTACGC	0.639	0.898	-0.133	0.876	-0.143	3.39	5.1	5.75	3.73	5.61	1.64	2.67	-0.316	-0.825	0.815	0.798	0.0265	1.73	0.375	1.09
CGAGACAGGTGAGAAGGTAACTCAGCCTCGATTA	-0.0468	-0.124	-0.337	-0.343	-0.761	0.591	0.452	0.452	-0.196	0.138	0.944	0.575	-0.719	-0.428	0.307	-0.433	-0.255	-0.528	-0.321	0.602
ACTATTAGTTGACTTAGGGCCACCGATACGACGC	0.803	0.394	0.324	0.152	0.713	0.121	1.07	0.422	0.18	0.363	0.373	0.728	1.68	1.42	0.408	0.124	0.0401	0.753	0.459	0.755
TCTAGTTGGTCAAAGATCACACACTCGAAATGCG	1.08	0.894	0.461	1.25	0.389	3.18	5.95	6.52	5.72	6.88	2.51	2.84	1.33	1.22	1.93	1.07	0.547	1.77	0.928	1.3
GATACTGGGTCAAGGCCAGAGTACGCGTATTGAT	2.37	1.21	-0.0541	1.22	-0.791	4.05	5.9	5.27	2.7	4.74	6.7	7.44	0.217	1.07	1.49	1.23	-0.00412	1.72	0.506	3.48
ACCTCTAGGTAACAAGTTCAGTGAAAGAGAGGAC	0.245	0.295	0.188	0.426	-0.0173	1.02	1.18	1.5	0.452	1.29	3.28	2.07	0.823	0.266	0.609	1.57	1.32	0.59	-0.291	1.51
TAGCCTAGGTCATTGGGCCAGTTTAGTACGCATC	4.25	3.21	0.757	2.35	0.194	3.88	3.49	3.27	0.719	2.06	2.53	3.45	-0.6	0.202	0.893	1.71	-0.11	2.11	-0.422	3.52
GATACAGGGTCAAGGCCAAAGTACGCGTATTGAT	6.56	4.57	0.296	4.15	0.33	5.6	6.18	5.96	2.37	4.76	2.58	4.27	2.3	0.743	3.07	4.48	0.731	5.02	1.25	4.5
ATCACTAGGTAACAAGTTCAGTGAAAGAGAGGAC	0.674	0.942	0.705	0.664	0.576	1.94	3.04	3.04	1.14	2.5	5	4.3	1.27	0.914	1.31	1.95	2.35	0.935	1.41	1.8
CGAACGAGCGCATGAGTTGATAGCAAATGCCGAT	-0.525	-0.575	-0.486	-0.865	-1.12	-1.7	0.405	-0.647	-0.312	-0.44	-0.785	-0.827	-0.939	-1.33	-2.16	-0.509	-0.275	-0.304	-0.678	-1.03
CCTGCTAGGTCAATGCTCAGCTAAAGCAGCTCGC	2.82	1.9	-0.307	1.16	-0.142	2.54	1.2	1.88	-0.451	0.833	4.63	3.35	0.0583	-0.86	0.329	0.498	-0.943	1.19	-0.48	3.61
AATACAGCGTCACTAGGCCAGAGTAGGTACGAAT	-0.287	-0.499	-0.588	-0.808	-0.279	0.0154	0.87	0.513	0.103	0.0712	0.487	1.5	-0.275	0.0334	-0.38	-0.519	-0.407	-0.516	-0.0306	-0.113
ATATGTAGGTTAGCTGGGGACATTCAGACTAGGC	1.86	1.8	0.679	1.14	0.544	2.64	3.46	2.89	1.12	2.16	6.96	6.07	2.18	1.88	1.9	2.92	0.356	1.71	1.2	1.22
CGTCCAAGGTCAATGCTAGGTCAGGGAAAGCATT	6.82	5.42	2.86	4.1	0.919	5.17	4.49	4.52	1.47	3.37	2.8	4.06	-0.00201	-0.912	3.8	4.55	0.675	5.55	0.824	5.31
CCTTACGGGTCAAAGTTATAGCACGGGTGGTACG	6.21	3.95	0.182	3.42	0.711	5.06	5.04	5.46	2.56	4.63	1.88	3.45	0.255	0.0478	2.1	3.35	0.317	4.38	1	3.7
TCTTGTAGATCAAGCAGGTTAAGAGAGCCTGAGT	0.126	0.03	-0.729	0.145	-0.665	0.53	-0.372	0.87	2.06	1.55	1.44	0.423	-0.603	-0.0222	-0.58	0.103	-0.227	-0.116	-0.124	0.0485
TCTTGTTGATCAATAGAGGTTAAGAAAGTGCGCT	0.549	3.17	0.564	2.1	0.134	2.02	-0.0546	1.87	2.82	2.46	1.5	0.913	0.422	1.13	0.192	2.89	0.147	1.71	0.519	1.05
TGAATGAGGTTATCAGATCAGGGAACGTTGCAAA	1.75	1.5	-0.39	1.18	-0.266	3.2	1.74	2.18	0.777	1.28	1.59	2.2	0.55	-0.0543	1.69	0.942	-0.255	1.45	-0.892	1.44
TCATATAGGTAAAGGTGAATGTCGAACGATATGA	0.972	1.33	-0.151	1.19	-0.0794	2.99	4.24	4.23	4.36	4.59	3.9	4.33	0.991	1.7	1.02	0.695	0.181	1.46	0.501	1.87
CCGAGTAGGTTAGGGGGCATTCAGGCAACGGTGA	1.36	1.91	0.834	4.42	6.02	4.43	6.67	7.33	5.18	7.46	2.55	4.72	4.62	4.7	2.25	2.19	1.47	2.41	0.807	2.11
GCATATAGGGAATACAAGGTGAAAGTCCGATTGT	0.23	-0.211	-0.101	-0.103	-0.489	0.924	0.818	0.797	0.0214	0.338	1.83	1.35	0.819	-0.152	0.308	0.0196	-0.0382	1.58	0.263	0.266
TGAATGAGGTAATAAGATCAGGGAACGTTGCAAA	-0.101	-0.238	-0.404	-0.279	-0.0513	0.529	0.563	0.725	0.309	0.427	0.356	1.03	0.129	-0.853	-0.59	-0.275	-0.242	-0.0415	-0.474	-0.231
